Compounds with a hit are over-represented: about 2.8% of the library has one in this group of screens.
PI5P4Ka inh = inhibitors of human PI5P4K alpha; P48426; PI5P4Kalpha enzyme, ADP-Glo luminescence, 60 min; stronger effect = lower value; max response, %; actives 1.2% (n = 330,000); AID 652105; active means max response of -50% or lower; inconclusive means between -30% and -50%; inactive means -30% or higher; further: value at the top dose of about 77 µM
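Compounds were pin-transferred onto PI5P4Kalpha and substrate in HEPES pH 7.4 buffer with EGTA, CHAPS and 5% DMSO. ATP (5 microM final) started the reaction, which ran 60 minutes at room temperature before ADP-Glo detection.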
POLB inh = inhibitors of human DNA polymerase beta; actives 1.3% (n = 340,000); Pol beta primer extension/strand displacement, fluorescence kinetic; Potency, µM (series often up to 114 µM), actives largely listed as inhibitors
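Enzyme-only controls used 10 nM Pol beta; buffer lacking enzyme served as negative control. Compound preincubated 15 min, then 50 nM substrate added; 0 and 10 min reads at room temperature.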
Pol iota inh = blocks human DNA polymerase iota activity; Pol iota fluorescent replication assay, 10 min; Potency, µM (highest dose often 115 µM), usual class: inhibitors; actives 1% (n = 390,000); AID 588590
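Fluorescent replication assay read twice, at 0 min and 10 min after adding 50 nM (final) substrate. Enzyme (10 nM) and compounds were first incubated 15 min at room temperature; enzyme-free buffer wells were negative controls.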
PI4K2A inh = blocks human PI4K2A kinase activity | Q9BTU6 | purified PI4K2A, ADP-Glo luminescence, 1 h; stronger effect = lower value | AID 1346378 | actives 0.13% (n = 420,000) | activity change, negative = inhibition, % at 76.9 µM; in the data active means activity change below about -50%; inconclusive means mostly about -30% to -49%
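ADP-Glo luminescence measured ADP generated by PI4K2A enzyme (4 ug/mL before mixing) with 1.2 mM PI substrate (pre-mix) and 300 microM ATP (pre-mix). Tris pH7.5 buffer with MgCl2, Triton X-100; 1 h reaction at ambient temperature.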
Pol eta inh = DNA polymerase eta (human) inhibition; Q9Y253; recombinant Pol eta, fluorescent DNA replication assay; Potency, µM (top dose mostly 114 µM), actives largely listed as inhibitors; actives 1.2% (n = 390,000); AID 588591
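Fluorescent replication assay: 50 nM final substrate added after a 15 min room-temperature compound preincubation with 10 nM enzyme. Signal taken at 0 min and again at 10 min.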
POLK inh = blocks human DNA polymerase kappa activity. Q9UBT6. purified Pol kappa, fluorescent DNA synthesis assay, 10 min. Potency, µM (highest dose often 107 µM), actives largely listed as inhibitors. actives 0.53% (n = 400,000)
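Activity was followed as the change in fluorescence between reads at 0 and 10 min after starting the reaction with 50 nM substrate. Beforehand, 10 nM polymerase had been preincubated with compound for 15 min at room temperature.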
Of the large screens only hits and unclear results are named; the others gave an inactive call; ! = repeats disagree. Unless noted, the call rests on the fitted dose curve; in most records, active means well fitted inhibition curve with a large enough effect; inconclusive means small, poorly fitted or top-dose-only effect, or another doubt; inactive means no such curve, though single readings can be large or run the other way.

O=C(Cc1ccccc1Cl)NC1(O)C(=O)c2ccccc2C1=O	Pol iota inh 5.01µM, PI4K2A inh inconclusive, Pol eta inh inconclusive
CC(=O)Oc1ccccc1C(=O)Nc1ccccc1	Pol iota inh inconclusive (no result: PI5P4Ka inh, POLB inh)
O=C(NC(=S)Nc1c(Cl)ccc2nsnc12)c1ccco1	Pol iota inh 25µM, PI4K2A inh inconclusive
COc1ccc(C2=NOC3(CC(=O)N(c4ccc5ccccc5c4)C3=O)C2)c(OC)c1 (stereo not drawn)	POLB inh 50.1µM, Pol iota inh inconclusive (no result: PI5P4Ka inh)
CCOc1ccccc1-c1n[nH]c(=S)o1	none (no result: PI5P4Ka inh)
Cc1cc(C(=O)CSc2nnc(-c3ccco3)o2)c(C)n1Cc1ccco1	POLB inh 44.7µM, Pol iota inh inconclusive, Pol eta inh inconclusive
COc1cc(/C=C(\C#N)c2[nH]nc(N)c2C#N)cc(OC)c1O	PI5P4Ka inh -64, POLB inh inconclusive, Pol iota inh inconclusive, Pol eta inh inconclusive
Cc1ccsc1C1NC(=O)c2c(sc3c2CCCC3)N1 (stereo not drawn)	PI5P4Ka inh -68, Pol eta inh inconclusive
CCCN(CCC)c1ccc(/C=C/c2ccnc3ccccc23)cc1	none (no result: PI5P4Ka inh, POLB inh, PI4K2A inh, Pol eta inh)
C/C=C\C=C/C(=O)Nc1cccc(C2=NOC3(C2)C[C@H](C(N)=O)N(C(=O)Cc2ccc([N+](=O)[O-])cc2)C3)c1 (stereo partly drawn)	PI5P4Ka inh -57.2, Pol iota inh 25.1µM
N#C/C(=C(/O)c1ccc(-c2cccc([N+](=O)[O-])c2)o1)c1nc2ccccc2s1	PI5P4Ka inh -53.4, Pol iota inh 50.1µM, Pol eta inh 17.8µM, POLK inh inconclusive
Nc1[nH]c2cc(Cl)ccc2c1C(=O)N1CCOCC1	none (no result: PI5P4Ka inh, POLB inh, Pol iota inh, Pol eta inh, POLK inh)
N#C/C(=C\c1ccc(OCc2ccccc2)cc1)C(=O)Nc1ccc(C(=O)O)cc1	Pol iota inh inconclusive
C=CCn1c(SCC(=O)N(CC)C2CCS(=O)(=O)C2)nc2cc(C(=O)O)ccc2c1=O (stereo not drawn)	PI5P4Ka inh -64 (no result: POLB inh)
C/C=C/C=C/C(=O)N1CC2(CC(c3cccc(NC(=O)/C=C/C)c3)=NO2)C[C@@H]1C(N)=O (stereo partly drawn)	PI5P4Ka inh -50.5, Pol iota inh 39.8µM, Pol eta inh inconclusive, POLK inh inconclusive
[O-][n+]1cccc2c(Br)cc(Br)c(O)c21	none
CC(=O)OCC1=C(C(=O)O)N2C(=O)[C@@H](NC(=O)Cc3ccccc3)[C@H]2SC1	Pol iota inh inconclusive, Pol eta inh inconclusive (no result: POLB inh)
CCOc1ccc2nc(N3CCN(C(=O)CS(=O)(=O)c4ccc(F)cc4)CC3)sc2c1	none (no result: PI5P4Ka inh)
COCCc1ccc(OCC2CO2)cc1 (stereo not drawn)	none (no result: PI5P4Ka inh, POLB inh, Pol iota inh, Pol eta inh, POLK inh)
Cc1cc(NCCCCCCCNc2cc(C)nc3cc([N+](=O)[O-])ccc23)c2ccc([N+](=O)[O-])cc2n1	PI5P4Ka inh -60.7, Pol eta inh inconclusive (no result: POLB inh)
N#Cc1ccccc1NC(=S)NC(=O)c1cccs1	PI5P4Ka inh -56
Cc1ccc(-c2cc(C(=O)N/N=C/C(Br)=C/c3ccccc3)n[nH]2)o1	PI5P4Ka inh inconclusive, POLB inh 35.5µM, Pol iota inh inconclusive, POLK inh inconclusive
CCc1ccc(-n2nc(CO)c(C(=O)NCc3ccccc3Cl)n2)cc1	none (no result: PI5P4Ka inh)
Cc1cc(Br)cc2c1N(Cc1ccccc1OC(C)C)C(=O)C2=O	Pol iota inh inconclusive (no result: PI5P4Ka inh, Pol eta inh)
N#Cc1c(N)nc2c3c(sc(=N)c2c1N)NC(=O)CC3c1c(F)cccc1Cl (stereo not drawn)	PI5P4Ka inh -67, Pol eta inh inconclusive
O=C(Nc1cccc(C(F)(F)F)c1)Nc1cccs1	none (no result: PI5P4Ka inh, Pol eta inh)
C/C=C/C(=O)N1CC2(CC(c3cccc(NC(=O)CCCCC)c3)=NO2)C[C@H]1C(N)=O (stereo partly drawn)	none (no result: PI5P4Ka inh, Pol iota inh, PI4K2A inh, Pol eta inh, POLK inh)
N#Cc1c(C#N)c(SSc2c(C#N)c(C#N)c(N)n2-c2ccccc2)n(-c2ccccc2)c1N	PI5P4Ka inh -81 (no result: POLB inh)
Cc1cccc(-n2c(C)cc(/C=C3\C(=N)N4N=C(CC(C)C)SC4=NC3=O)c2C)c1	none
O=C(CCCCCCCCC(=O)N/N=C/c1ccco1)N/N=C/c1ccco1	POLB inh 50.1µM, Pol iota inh inconclusive
Cc1ccc(-c2cc(C(=O)Oc3ccccc3)c3cccc(C)c3n2)cc1	POLB inh inconclusive, Pol iota inh inconclusive, Pol eta inh 50µM (no result: PI5P4Ka inh)
COC(=O)C1=C(C)N(Cc2ccccc2)C(=O)/C1=C\c1ccco1	Pol iota inh 50.1µM, POLK inh inconclusive
